Compound activity (PubChem)
Hits are enriched below; roughly 0.4% of the tested compounds scored in any of these assays.
Cdc42 wt = changes GTP binding to wildtype human Cdc42; GST-Cdc42 beads, Bodipy-GTP binding, flow cytometry; actives lie on both sides; percent activity (GTP binding), % at 10 µM; 0.2% of 190,000 active; AID 761;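 active = percent activity GTP binding at least 20 points away from the 100% baseline, either down as inhibitor or up as activator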;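 also: median bead fluorescence of bound Bodipy-FL-GTP at 100 nM; 0% = excess unlabeled GTP control and 100% = no compound control; below 100% means less GTP binding so inhibitor and above means activator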
Target sequence (P60953 whole entry, looked up): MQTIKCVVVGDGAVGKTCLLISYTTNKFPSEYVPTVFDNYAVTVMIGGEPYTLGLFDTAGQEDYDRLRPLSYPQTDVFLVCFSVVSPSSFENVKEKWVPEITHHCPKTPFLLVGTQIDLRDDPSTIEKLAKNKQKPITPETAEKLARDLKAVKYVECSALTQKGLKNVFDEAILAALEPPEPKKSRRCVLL
Rac1 act GTP bind = alters GTP binding to activated mutant human Rac1; percent activity (GTP binding), % at 10 µM; 0.11% of 190,000 active; P63000; GST-Rac1 activated beads, fluorescent GTP binding, flow cytometry; actives lie on both sides; 100% means binding = to untreated wells;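 active = GTP binding at least 20 percentage points away from the 100% baseline, in either direction, so actives lie on both sides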
HRas wt GTP = changes GTP binding to wildtype human HRas. P01112. GST-Ras wt beads, Bodipy-FL-GTP binding, flow cytometry; actives lie on both sides. GTP binding activity, % at 10 µM. 0.14% of 190,000 active;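 active = GTP binding activity at least 20% away from the 100% baseline, either lowered as inhibitor or raised as activator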;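 also: 0% = unlabeled GTP competition control and 100% = no-compound control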
Target sequence (P01112 whole entry, looked up): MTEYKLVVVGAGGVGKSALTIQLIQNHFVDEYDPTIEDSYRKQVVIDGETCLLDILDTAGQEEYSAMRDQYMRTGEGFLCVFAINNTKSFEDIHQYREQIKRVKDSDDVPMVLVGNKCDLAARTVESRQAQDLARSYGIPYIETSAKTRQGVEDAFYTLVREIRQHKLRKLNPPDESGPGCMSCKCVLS
Rab2A wt mod = changes GTP binding to wildtype dog Rab2A, up or down. P61105. GST-Rab2 wt beads, Bodipy-GTP binding, flow cytometry. GTP binding activity, % at 10 µM. 0.19% of 190,000 active. AID 760;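 active = GTP binding activity at least 20 points away from 100%, either lowered or raised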;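 also: 0% = beads with excess unlabeled GTP and 100% = no-compound control corrected for plate trend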
Rac1 wt GTP bind = modulators of human Rac1 wildtype GTP binding; P63000; GST-Rac1 beads, fluorescent GTP binding, flow cytometry; actives lie on both sides; 0 = cold GTP competed, 100 = untreated; GTP binding activity (% of control), % at 10 µM; 0.27% of 190,000 active; AID 757;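 active = GTP binding activity at least 20 points away from the 100% control level, either lower or higher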
Rab7 wt modul = dog Rab7 wildtype GTP binding, inhibitors and activators; GST-Rab7 beads, fluorescent GTP binding, flow cytometry; actives lie on both sides; untreated = 100%, excess cold GTP = 0%; GTP binding activity (percent of control), % at 10 µM; 0.055% of 190,000 active;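 active = fluorescent GTP binding to Rab7 beads changed by at least 20 points from the 100% baseline, either direction, mostly lower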;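 also: median green fluorescence of bound Bodipy-FL-GTP per Rab7 bead population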
* marks the source's active call; other numbers are inactive results; [ ] = remark or other dose.

SMILES | Cdc42 wt | Rac1 act GTP bind | HRas wt GTP | Rab2A wt mod | Rac1 wt GTP bind | Rab7 wt modul
O=C(O)c1ccccc1CSc1ncccc1C(=O)O | 94.0 | 93.0 | 94.0 | 93.0 | 97.0 | 94.0
O=C(O)CSc1ccc2nnc(-c3cccnc3)n2n1 | 87.0 | 91.0 | 91.0 | 88.0 | 78.0* | 98.0
COC(=O)c1ccccc1NC(=O)CSCC(=O)Nc1ccccc1OC | 99.0 | 97.0 | 95.0 | 95.0 | 96.0 | 76.0*
CCOc1ccc2nc(CN3CCN(Cc4ccsc4)C(CCO)C3)ccc2c1 (configuration not stated) | 92.0 | 95.0 | 93.0 | 94.0 | 98.0 | 95.0
O=C(Nc1ccc(Cl)cc1Cl)N1CCN(c2ncccn2)CC1 | 95.0 | 94.0 | 94.0 | 95.0 | 97.0 | 94.0
CC1=C(C#N)c2nc(N)c(C#N)c(C)c2/C1=C\c1ccc(-c2ccccc2C(=O)O)o1 | 78.0* | 81.0 | 81.0 | 76.0* | 75.0* | 88.0
NC1=NC(=O)/C(=C\c2ccc(O)c([N+](=O)[O-])c2)S1 | 61.0* | 80.0 | 66.0* | 63.0* | 78.0* | 85.0
COc1ccccc1CCNC(=O)c1cc(-c2ccncc2)nc2ccc(Br)cc12 | 93.0 | 95.0 | 91.0 | 93.0 | 96.0 | 93.0
Cc1ccn2c(=O)nc(SCc3cccc(C(F)(F)F)c3)nc2c1 | 94.0 | 92.0 | 94.0 | 94.0 | 92.0 | 96.0
Cc1ccc(Cn2c(=N)c(C(=O)NCc3ccco3)cc3c(=O)n4ccccc4nc32)cc1 | 98.0 | 96.0 | 98.0 | 100.0 | 101.0 | 100.0
CC(=O)c1ccc(N2CCN(C(=O)c3ccc4c(=O)n(-c5ccccc5)c(=O)[nH]c4c3)CC2)cc1 | 105.0 | 106.0 | 108.0 | 107.0 | 121.0*[activator] | 104.0
CCCOc1ccc(/C=N/Nc2ccc(C(=O)O)cc2)c(OCCC)c1 | 93.0 | 94.0 | 94.0 | 97.0 | 94.0 | 93.0
CC(=O)c1ccc(OCCCC(=O)n2nnc3ccccc32)cc1 | 94.0 | 92.0 | 97.0 | 95.0 | 93.0 | 97.0
Cc1nc2sccn2c1-c1nc(-c2cc3ccccc3o2)cs1 | 83.0 | 91.0 | 81.0 | 77.0* | 79.0* | 87.0
COc1ccc(C)cc1NC(=O)c1cc2c(CO)cnc(C)c2oc1=N | 95.0 | 95.0 | 98.0 | 98.0 | 100.0 | 100.0
COc1ccc(/C=C(/NC(C)=O)C(=O)O)cc1 | 95.0 | 94.0 | 95.0 | 95.0 | 95.0 | 91.0
COc1cccc(Oc2nnnn2-c2ccccc2)c1 | 99.0 | 99.0 | 99.0 | 99.0 | 104.0 | 98.0
COc1ccc(-n2cc(-c3ccccc3)c3c(N4CCOCC4)ncnc32)cc1 | 97.0 | 98.0 | 97.0 | 96.0 | 99.0 | 94.0
OC(CNCCc1ccc(Cl)cc1)COc1ccc2ccccc2c1 (configuration not stated) | 77.0* | 77.0* | 80.0 | 78.0* | 81.0 | 90.0
S=C(Nc1ccc(Oc2ccccc2)cc1)NC1CCCCC1 | 115.0 | 107.0 | 107.0 | 115.0 | 141.0*[activator] | 104.0
O=C(COC(=O)Cc1ccc(S(=O)(=O)N2CCCCC2)s1)Nc1ccc2c(c1)OCO2 | 102.0 | 99.0 | 102.0 | 99.0 | 102.0 | 99.0
O=C(N/N=C/c1ccc(-c2ccccc2[N+](=O)[O-])o1)c1cncc(Br)c1 | 89.0 | 89.0 | 84.0 | 83.0 | 72.0* | 89.0
Cc1cc(-c2n[nH]c(=S)n2/N=C/C(Cl)=C/c2ccccc2)n[nH]1 | 92.0 | 85.0 | 77.0* | 85.0 | 85.0 | 77.0*
O=C(NCCc1ccc(Cl)cc1)C1CCC(CNc2nc(=S)[nH]c3ccccc23)CC1 (configuration not stated) | 81.0 | 92.0 | 89.0 | 88.0 | 85.0 | 99.0
O=C(CN1C(=O)C2C3c4ccccc4C(c4ccccc43)C2C1=O)Nc1cccc(C(=O)O)c1 (configuration not stated) | 125.0*[activator] | 155.0*[activator] | 124.0*[activator] | 127.0*[activator] | 130.0*[activator] | 145.0*[activator]
SMILES | Cdc42 wt | Rac1 act GTP bind | HRas wt GTP | Rab2A wt mod | Rac1 wt GTP bind | Rab7 wt modul
COc1cc(C)c2c(c1C=O)Oc1c(c(C)c(O)c3c1C(O)OC3=O)OC2=O (configuration not stated) | 78.0* | 76.0* | 81.0 | 80.0 | 80.0 | 84.0
Cc1cccc(CSc2ncccc2C(=O)O)c1 | 149.0*[activator] | 134.0*[activator] | 129.0*[activator] | 132.0*[activator] | 161.0*[activator] | 120.0*[activator]
COc1cc(/C=C2/SC(N)=NC2=O)ccc1Oc1ccc([N+](=O)[O-])cc1[N+](=O)[O-] | 91.0 | 91.0 | 94.0 | 91.0 | 94.0 | 96.0
O=[N+]([O-])c1cc(Cc2ccccc2)cc(C=Nc2ccc(N3CCOCC3)cc2)c1O | 78.0* | 62.0* | 77.0* | 64.0* | 75.0* | 71.0*
CCNc1cc2n(c(=O)n1)CCc1cc(OC)c(OC)cc1-2 | 88.0 | 87.0 | 86.0 | 86.0 | 86.0 | 87.0
OC(c1ccc(OCc2ccccc2)cc1)c1nnc(-c2ccccc2)o1 (configuration not stated) | 75.0* | 78.0* | 82.0 | 81.0 | 74.0* | 92.0
O=C(Nc1c(F)cccc1F)c1cnc(N2CCN(c3ccccn3)CC2)c2ccccc12 | 103.0 | 106.0 | 101.0 | 97.0 | 131.0*[activator] | 101.0
Cc1ccc(C(=O)c2ccccc2C(=O)O)cc1C | 135.0*[activator] | 132.0*[activator] | 123.0*[activator] | 124.0*[activator] | 150.0*[activator] | 119.0
CN1CCc2c1nc1ccccc1c2N=C1CCCN1Cc1ccccc1 | 103.0 | 103.0 | 104.0 | 100.0 | 103.0 | 103.0
O=C(Nc1cccc(O)c1)c1ccccc1 | 103.0 | 100.0 | 104.0 | 104.0 | 102.0 | 106.0
O=C(NCc1cccs1)c1cnc2ccccn2c1=O | 101.0 | 96.0 | 99.0 | 98.0 | 103.0 | 100.0
Cc1cccc(C)c1NC(=O)C(=O)NCc1ccccn1 | 103.0 | 101.0 | 102.0 | 103.0 | 102.0 | 99.0
S=C(Nc1ccc(Oc2ccccc2)cc1)NC1CCCCCC1 | 79.0* | 100.0 | 100.0 | 96.0 | 109.0 | 101.0
N[C@@H](Cc1ccccc1)c1nnc(SCc2ccccc2F)o1 | 102.0 | 99.0 | 101.0 | 98.0 | 105.0 | 102.0
COC(=O)C1=NN(C(=O)c2cccc(Br)c2)C(O)(c2ccc(Cl)cc2)C1 (configuration not stated) | 78.0* | 79.0* | 85.0 | 82.0 | 85.0 | 94.0
CC(C)(C)OC(=O)N[C@@H](Cc1ccccc1)c1nnc(S(=O)(=O)Cc2cccc(F)c2)o1 | 105.0 | 99.0 | 100.0 | 101.0 | 101.0 | 79.0*
CCOC(=O)C1CCCN(C(c2ccccn2)c2c(C)[nH]c3ccccc23)C1 (configuration not stated) | 99.0 | 97.0 | 99.0 | 100.0 | 100.0 | 98.0
